High-throughput results: PubChem BioAssay, National Center for Advancing Translational Sciences (NCATS)
The list is not random: actives were taken first. Their share in the collection is about 9.2%.
JMJD2E inh: qHTS Assay for Inhibitors of Human Jumonji Domain Containing 2E (JMJD2E); 230,000 tested, 1.6% active; AID 2147, 2009; Potency, µM (series often up to 57.1 µM), for inactives: at the top dose activity change, negative = inhibition, hits mostly inhibitors; JMJD2E catalytic domain, FDH-coupled NADH fluorescence (FDH is formaldehyde dehydrogenase);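 also: 0% = wells with enzyme and -100% = buffer wells without enzyme; nearly all actives have a fitted effect of over 50% in size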
HttQ103 aggreg: qHTS Multiplex Assay to Identify Dual Action Probes in a Cell Model of Huntington: Aggregate Formation (GFP); PC12 HttQ103-GFP aggregates, Acumen cytometry, 40 h; 220,000 tested, 1.1% active; Potency, µM (doses to about 46.1 µM), without a hit: at the highest dose activity change, negative = inhibition, actives largely listed as inhibitors; AID 1688, 2009; active = well fitted curve in the direction sought with a large enough effect; inconclusive = small, poorly fitted or top-dose-only effect, or another doubt; inactive = no such curve, though single readings can be large; an effect the other way counts as inactive or inconclusive; also: % is scaled to controls: 0 for no effect and ±100 for the full control effect; nearly all actives have a fitted effect of over 60% in size
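PC12 cells stably carrying ecdysone-inducible HTT exon 1 Q103–GFP were induced with tebufenozide (100 nM final) and treated with library compounds in titration. GFP aggregates in lysates were counted by laser scanning cytometry.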
HTT cytoprotect: qHTS Multiplex Assay to Identify Dual Action Probes in a Cell Model of Huntington: Cytoprotection (ATP); Potency, µM (top dose mostly 56.4 µM), inactives show cytoprotection (ATP increase), hits mostly activators; 230,000 tested, 0.14% active; PC12 HTT-Q103 induced, cytoprotection, ATP luminescence, 40 h; AID 1471, 2008; active = well fitted curve in the direction sought with a large enough effect; inconclusive = small, poorly fitted or top-dose-only effect, or another doubt; inactive = no such curve, though single readings can be large; an effect the other way counts as inactive or inconclusive; also: % of control where 0% means no effect; nearly all actives have a fitted effect of over 45% in size
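Readout: ATPlite luminescence (ATP level). Model: stable PC12, inducible Htt exon1 Q103-GFP. Inducer: tebufenozide, 100 nM final. Compounds: dose series. No G418 in medium.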
ALDH1A1 inh: qHTS Assay for Inhibitors of Aldehyde Dehydrogenase 1 (ALDH1A1); Potency, µM (doses to about 75.3 µM), without a hit: at the top dose activity, negative = inhibition, actives largely listed as inhibitors; 220,000 tested, 7.3% active; Purified ALDH1A1, NADH fluorescence, propionaldehyde substrate; AID 1030, 2008;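 also: plate controls were no enzyme wells and a reference inhibitor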
Target sequence (P00352 whole entry, looked up): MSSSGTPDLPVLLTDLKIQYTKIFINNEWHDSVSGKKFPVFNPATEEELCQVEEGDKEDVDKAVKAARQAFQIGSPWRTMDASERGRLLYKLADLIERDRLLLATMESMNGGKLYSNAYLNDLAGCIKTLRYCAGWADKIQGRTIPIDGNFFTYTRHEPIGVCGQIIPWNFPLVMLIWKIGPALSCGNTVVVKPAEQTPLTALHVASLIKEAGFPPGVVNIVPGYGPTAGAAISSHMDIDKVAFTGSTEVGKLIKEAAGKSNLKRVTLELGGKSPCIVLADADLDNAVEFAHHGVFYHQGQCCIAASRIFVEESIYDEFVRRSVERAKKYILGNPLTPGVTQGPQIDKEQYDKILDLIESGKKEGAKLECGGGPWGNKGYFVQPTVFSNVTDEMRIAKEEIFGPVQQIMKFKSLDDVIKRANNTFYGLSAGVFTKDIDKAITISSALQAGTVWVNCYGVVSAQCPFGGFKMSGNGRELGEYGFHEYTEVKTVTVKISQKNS
Lamin A splicing: qHTS Assay for Modulators of Lamin A Splicing; HeLa LMNA splicing GFP/RFP minigene ratio, 48 h; Potency, µM (titrated, usually from 46.1 µM), for inactives: at the top dose ratio change, negative = inhibition, usual class: inhibitors; 200,000 tested, 0.01% active; active = well fitted inhibition curve with a large enough effect in the signal ratio, with a control signal flat, not every such curve was filed as active; inconclusive = small, poorly fitted or top-dose-only effect, or effect the other way, or a change in a side signal; the % refers to the signal ratio; also: % is scaled to controls: 0 for no effect and ±100 for the full control effect
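S3 HeLa cells stably expressing lamin A-EGFP splicing minigene plus DsRed2, 600 cells/well, 48 h compound exposure at 37C. Laser-scanning cytometry; analysed as GFP (500-530 nm)/RFP (575-640 nm) total intensity ratio; 0.5% DMSO vehicle.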
HPGD inh: qHTS Assay for Inhibitors of HPGD (15-Hydroxyprostaglandin Dehydrogenase); purified HPGD, NADH fluorescence kinetic, PGE2 substrate; Potency, µM, for inactives: at the highest dose activity change, negative = inhibition, hits mostly inhibitors; 150,000 tested, 4.3% active; also: % is scaled to controls: 0 for no effect and ±100 for the full control effect
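20 nM HPGD preincubated 15 min at room temperature with compound in 50 mM Tris-HCl pH 8, 0.01% Tween 20. Started with 1 mM NAD+ and 30 uM prostaglandin E2; NADH fluorescence (360/450 nm) read 5 times over 30-s intervals, last minus first.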
Active calls of the source: *; ? = inconclusive; . = not tested or not shown; [ ] = another dose, or the depositor's remark. Unless noted, calls follow the shape of the dose curve; as a rule, active = well fitted inhibition curve with a large enough effect (not every such curve was filed as active); inconclusive = small, poorly fitted or top-dose-only effect, or another doubt; inactive = no such curve, though single readings can be large or run the other way. Potency is read from the fitted curve at half-maximal effect.

SMILES	JMJD2E inh	HttQ103 aggreg	HTT cytoprotect	ALDH1A1 inh	Lamin A splicing	HPGD inh
O=C1c2cccnc2C(O)N1Cc1ccccc1 (configuration not stated)	3%	7%	-12%[10 µM]	2%	-9%	0%
Nc1nc2ccc(S(=O)(=O)N3CCCCC3)cc2s1	1%	21%	7%[10 µM]	6.3µM*	-14%	14µM*
C[C@@H](N)C1CCC(C(=O)Nc2ccncc2)CC1 (some centres not stated)	0%	.	?	11%	?	-17%
CC(NC(=O)C(C)(C)C)C(c1cccs1)N1CCOCC1 (configuration not stated)	-3%	0%[9.22 µM]	41%[10 µM]	.	.	.
Cn1c(=O)c2c(nc(Oc3ccc(-c4ccccc4)cc3)n2C)n(C)c1=O	10%	2.8µM*	-11%	10%	9%	-11%
O=C(NCc1cccnc1)c1ccc(COc2ccc3c(c2)CCC3)o1	0%	8.9µM*	6%[10 µM]	?	?	?
CCOC(=O)c1ccc(NC(=O)c2nc[nH]c2C(=O)N[C@@H](CC(C)C)C(=O)OCc2ccccc2)cc1	-6%	-14%[9.22 µM]	-2%[10 µM]	.	.	.
CCCOc1nc2c(c(=O)n(C)c(=O)n2C)n1Cc1cccc2ccccc12	0%	13µM*	-88%	?	?	-6%
COCn1c(=O)c2c(nc(SC3=NCCS3)n2Cc2ccccc2C)n(COC)c1=O	3%	8%	-13%	2.8µM*	4%	-17%
COC(=O)c1cc(Cc2ccc(N)c(C(=O)OC)c2)ccc1N	?	-7%	-7%	?	-3%	?
Cc1cc(=O)oc2c(O)c(O)ccc12	2.2µM*	.	.	?	?	-23%
O=C(c1ccc(NC(=S)Nc2ccc(Cl)c(Cl)c2)cc1)N1CCCC1	7%	1%	18%[10 µM]	?	-14%	11µM*
CCN1C(=O)[C@H]2[C@H]3[C@H](O)[C@H](O)C/C(=N/NC(=O)OCc4ccc(OC)cc4)[C@@H]3CC[C@@H]2C1=O	.	.	-15%[10 µM]	-4%[13.5 µM]	.	.
COc1c(Cl)cc(C(=O)Nc2ccccc2-c2ccccc2)cc1Cl	?	-16%	4%	13µM*	-2%[0.0737 µM]	-20%
COc1ccc2[nH]c3c(C)c4ccncc4c(C)c3c2c1	8.9µM*	-39%[9.22 µM]	-90%[10 µM]	-9%	?	.
CCOC(=O)c1ccccc1NC(=O)Cn1ccn2nc(-c3ccc(OCC)cc3)cc2c1=O	.	.	.	.	2%[46 µM]	.
C/C(=C\C(=S)Nc1ccccc1)Nc1ccccc1	?	25%	43%[10 µM]	5%	5%	16µM*
CCn1nnc(NC(=O)c2cccnc2)n1	2%	-3%	-8%	-13%	0%	25µM*
C=CCNC(=O)c1ccccc1NC(=O)c1ccc(Cl)c(S(=O)(=O)Nc2ccccc2)c1	1%	?	-68%	?	6%	?
CC(=O)Nc1ccc(N=Nc2c(C)[nH]n(C(N)=S)c2=O)cc1	-4%	-5%	?	?	.	.
CC(O)CNc1ccc(-c2nn(C)c(=O)c3ccccc23)cc1[N+](=O)[O-] (configuration not stated)	11%	-5%[9.22 µM]	-27%	7.9µM*	.	.
COC(=O)C1(Cc2ccccc2)C2c3cc(C(=O)N4CCCC4)n(Cc4ccc(OC(F)(F)F)cc4)c3CC2CN1C(=O)c1ccccc1 (configuration not stated)	-4%	.	14%	1%	.	-19%
O=C(CCS(=O)(=O)c1cc(Br)cc2c1N(C(=O)C1CC1)CC2)NCc1ccco1	9%	-2%	10%	11µM*	15%	-16%
Cc1cccc(-n2ncc3c(NC(C)C)ncnc32)c1	?	11µM*	-41%[10 µM]	-3%	?	-28%
